Assay outcomes: PubChem, Center for Chemical Genomics, University of Michigan
Dicer processing: human Dicer pre-microRNA cleavage inhibition. AID 1347074. actives 6% (n = 47,000). z-score at 25 µM. cat-ELCCA pre-miR-21 Dicer processing, chemiluminescence; stronger effect = higher value; in the data active = z-score above about 3, passing the limit was not always enough;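 note: plate controls were vehicle for no effect and no enzyme for full effect; higher signal means more uncleaved substrate so more Dicer inhibition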
Target sequence (Q9UPY3 whole entry, looked up): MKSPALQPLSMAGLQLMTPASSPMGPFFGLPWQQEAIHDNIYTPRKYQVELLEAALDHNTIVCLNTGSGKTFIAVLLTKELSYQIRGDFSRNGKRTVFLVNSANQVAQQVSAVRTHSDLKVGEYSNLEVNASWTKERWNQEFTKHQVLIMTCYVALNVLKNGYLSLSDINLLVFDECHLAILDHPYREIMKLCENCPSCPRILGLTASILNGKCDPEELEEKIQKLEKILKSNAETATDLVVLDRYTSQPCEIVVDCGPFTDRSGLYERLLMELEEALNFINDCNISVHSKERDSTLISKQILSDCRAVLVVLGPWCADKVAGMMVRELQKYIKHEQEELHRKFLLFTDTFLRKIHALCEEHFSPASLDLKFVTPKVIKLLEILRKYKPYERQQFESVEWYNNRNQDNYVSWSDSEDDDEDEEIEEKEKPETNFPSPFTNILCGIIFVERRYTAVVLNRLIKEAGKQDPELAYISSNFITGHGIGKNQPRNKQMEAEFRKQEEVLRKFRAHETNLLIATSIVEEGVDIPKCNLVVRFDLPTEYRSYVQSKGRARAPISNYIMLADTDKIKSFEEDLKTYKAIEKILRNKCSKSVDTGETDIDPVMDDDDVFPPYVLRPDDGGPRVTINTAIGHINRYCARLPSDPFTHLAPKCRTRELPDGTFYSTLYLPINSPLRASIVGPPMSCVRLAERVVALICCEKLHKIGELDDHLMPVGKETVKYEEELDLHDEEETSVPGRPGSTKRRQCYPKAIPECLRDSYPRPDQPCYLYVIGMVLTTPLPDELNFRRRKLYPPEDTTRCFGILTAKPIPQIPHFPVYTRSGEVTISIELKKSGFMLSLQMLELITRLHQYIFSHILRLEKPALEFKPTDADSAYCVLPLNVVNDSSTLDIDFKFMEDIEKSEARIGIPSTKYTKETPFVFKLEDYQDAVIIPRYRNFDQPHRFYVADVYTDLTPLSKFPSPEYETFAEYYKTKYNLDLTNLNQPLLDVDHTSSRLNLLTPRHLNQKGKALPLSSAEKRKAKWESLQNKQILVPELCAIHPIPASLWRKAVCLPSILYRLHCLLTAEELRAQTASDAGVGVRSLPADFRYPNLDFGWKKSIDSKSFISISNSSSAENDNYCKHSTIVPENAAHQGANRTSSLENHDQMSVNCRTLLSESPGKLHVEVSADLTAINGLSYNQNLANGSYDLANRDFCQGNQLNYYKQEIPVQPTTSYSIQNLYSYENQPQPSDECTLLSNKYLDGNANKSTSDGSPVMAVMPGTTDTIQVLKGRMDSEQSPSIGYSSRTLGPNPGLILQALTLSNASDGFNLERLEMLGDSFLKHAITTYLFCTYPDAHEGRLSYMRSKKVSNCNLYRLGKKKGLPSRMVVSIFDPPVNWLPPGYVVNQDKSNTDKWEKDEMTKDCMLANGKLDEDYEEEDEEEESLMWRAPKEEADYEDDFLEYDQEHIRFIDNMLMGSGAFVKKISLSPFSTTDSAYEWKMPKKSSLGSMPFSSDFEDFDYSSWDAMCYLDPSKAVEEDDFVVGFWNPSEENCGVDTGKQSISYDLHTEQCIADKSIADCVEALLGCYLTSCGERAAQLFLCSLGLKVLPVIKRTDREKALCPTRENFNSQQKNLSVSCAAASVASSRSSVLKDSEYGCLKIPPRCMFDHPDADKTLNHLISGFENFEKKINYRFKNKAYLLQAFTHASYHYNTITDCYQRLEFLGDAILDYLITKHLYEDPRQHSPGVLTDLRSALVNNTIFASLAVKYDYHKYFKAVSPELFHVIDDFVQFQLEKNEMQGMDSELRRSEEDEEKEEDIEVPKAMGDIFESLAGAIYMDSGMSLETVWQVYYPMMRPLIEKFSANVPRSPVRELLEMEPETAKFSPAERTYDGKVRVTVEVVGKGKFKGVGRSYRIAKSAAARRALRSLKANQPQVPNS
* = called active by the depositor. This excerpt belongs to a sample that is enriched for hits.

SMILES | Dicer processing
O=c1[nH]nnn1-c1ccc(Cl)cc1 | -1.3
CC(C)c1nn2c(=O)c(NC(=O)c3ccc(Cl)cc3)cnc2s1 | -0.2
Cc1ccc(/C(O)=C2\C(=O)C(=O)N(CCCN3CCOCC3)C2c2ccc(Cl)cc2)cc1 (centres undefined) | -0.65
O=C(O)c1cc(C(F)(F)F)ccc1Cl | 2.1
Cc1ccc(/C(O)=C2/C(=O)C(=O)N(CCCN(C)C)C23C(=O)N(C)c2ccccc23)cc1F (centres undefined) | -0.29
COc1cc2cc(OC(=O)c3ccc([N+](=O)[O-])cc3)nc(C)c2cc1OC | 0.99
COCCOC(=O)c1ccc2nc(N)sc2c1 | 0.45
COC(=O)c1ccc2cc(C(=O)O)ccc2c1 | 5.4*
C[C@H](NS(=O)(=O)c1ccc(F)cc1)C(=O)O | 5.3*
COc1cccc(C2=NN3C(C2)c2cc(Br)ccc2OC3c2cccnc2)c1 (centres undefined) | 7.2*
COc1cc(NC(=S)Nc2cccc(C)n2)c(OC)cc1Cl | -0.1
CSc1sc(-c2ccnc(=S)[nH]2)c2c1C(=O)CC(C)(C)C2 | -5.5
COC(=O)CN1C(=O)Nc2ccc(Br)cc2C1c1ccccc1 (centres undefined) | 1.3
COC(=O)Cn1c(=O)oc2ccc(C)cc21 | 3.7*
Cn1c2c(c(=O)n(C)c1=O)CN(CCc1ccc(Cl)c(Cl)c1)CN2 | -5.6
c1ccc2sc(SCCCCSc3nc4ccccc4s3)nc2c1 | -1.4
NC(=O)CN1C(=O)/C(=C\c2ccc(F)cc2)N=C1c1ccccc1 | 0.21
COc1ccccc1-c1nc(-c2ccc(-c3ccc(C)cc3)nc2OC)no1 | -0.1
CC1=NN(c2cccc(C(=O)O)c2)C(=O)C1 | -3.6
N#CC(=NCCC1=CCCCC1)C1=C(O)c2ccccc2C1=O | -0.31
S=C(Nc1ccc(N2CCOCC2)nc1)Nc1cc(Cl)ccc1Cl | 0.43
O=C(O)c1ccccc1N/C=C/c1nnnn1-c1ccc(F)cc1 | -1.2
CCNC(=O)c1cccc2c1-c1ccccc1C2=O | -1.5
Cc1cccc(Nc2ncncc2C#N)c1C | 3.7*
CC1=C(C(=O)OCCOC(C)C)C(c2coc3ccc(C)cc3c2=O)C2=C(CCCC2=O)N1 (centres undefined) | 7.2*
SMILES | Dicer processing
C#CCSc1nnc2[nH]c(=O)cc(N)n12 | 2.7
Cc1cc(C)nc(NCc2ccco2)n1 | -0.31
CC1(C)CC(=O)C2=C(C1)c1c(ccc3ccccc13)NC2c1ccc(O)c(O)c1 (centres undefined) | 13*
CC(C)(C)c1cc(-c2cc(C(F)(F)F)nc(N)n2)c2c(c1)C(C)(C)CC2 | -0.57
CN(C)c1ccc(-c2nc3n(n2)C(c2cccnc2)C2=C(CC(C)(C)CC2=O)N3)cc1 (centres undefined) | 1.6
CC(O)c1nc2ccccc2n1CC(=O)N(c1ccccc1)C(C)C (centres undefined) | 0.62
C=CCn1c(-c2ccc(N)cc2)nc2ccccc21 | 1.5
O=C(CN1C(=O)c2ccccc2S1(=O)=O)NC(c1ccccc1)c1ccccc1 | 0.85
O=C(NNS(=O)(=O)c1ccccc1)c1sccc1OCc1ncc(C(F)(F)F)cc1Cl | -1
O=c1oc(-c2ccccc2Cl)nn1-c1ccc(C(F)(F)F)cn1 | 0.3
C=CCSc1ncnc2c1sc1nc(C)cc(C)c12 | 3.1*
O=C(CSc1nc(-c2ccco2)cc(C(F)(F)F)n1)NCc1ccco1 | -0.76
Cc1nc2c(cnn2-c2ccccc2)c(=O)n1/N=C/c1ccccc1 | -0.04
CN(C)c1ccc(-c2nc3n(n2)C(c2cccnc2)C2=C(CCCC2=O)N3)cc1 (centres undefined) | 1.2
N#Cc1ccc(C(=O)COc2ncnc3cc(Cl)ccc23)cc1 | -1.1
Cc1ccc(NC(=S)N(CCC#N)C2CCCCC2)cc1 | 1.3
Cc1ccccc1-c1nc2cc(N)ccc2o1 | 5.7
COCCN1C(=O)c2oc3cc(C)c(C)cc3c(=O)c2C1c1ccc(F)cc1 (centres undefined) | 0.53
O=C(NCc1ccc(S(=O)(=O)Nc2ccc3c(c2)OCCO3)s1)c1ccc(Cl)cc1 | 0.24
Cc1cc(C)n(-c2nnc3n2N=C(c2ccccc2O)CS3)n1 | 0.93
CCCCOC(=O)C1C2C=CC3(CN(Cc4ccccc4)C(=O)C13)O2 (centres undefined) | 0.77
Nc1ccc2oc(-c3ccccc3)nc2c1 | 0.65
N#CC(C#N)=NNc1ccccc1Oc1ccc(Cl)cc1Cl | 3.9*
S=c1[nH]cnc2sc3c(c12)CCCC3 | -1.1
CSc1nnc2c(n1)OC(c1ccc(O)c(O)c1)Nc1ccccc1-2 (centres undefined) | 4.4*
SMILES | Dicer processing
Cc1nn2c3c(cnc2c1-c1ccccc1)C(=O)CC(c1cccs1)C3 (centres undefined) | 4.1
COc1ccc2nc(C)cc(Nc3ccc(Br)cc3)c2c1 | 5*
Cc1ccn2cc(-c3cccc(S(=O)(=O)N(C)C)c3)nc2c1 | 0.25
CN(C)C(=O)c1ccc(Oc2cc(Cl)cc(Cl)c2)o1 | 2.9
C=CCNc1nc2c(c(=O)[nH]c(=O)n2C)n1CC(O)CO (centres undefined) | 0.87
O=C(O)/C=C/C(=O)NCc1cccc(Cl)c1 | 0.86
O=C(CCSc1c(Cl)cccc1Cl)c1ccco1 | 1.2
CC(C)c1ccc(C2/C(=C(\O)c3ccccc3)C(=O)C(=O)N2CCCN(C)C)cc1 (centres undefined) | 0.49
